Assay [1] is described as follows: Quantitative High-Throughput drug screen in 47 multiple myeloma cell lines against the NCATS MIPE library collection: H1112_PLB cell viability assay (AID 1918967; also: nearly all actives have a fitted effect of over 30% in size). An outline of the steps: (§1)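 Myeloma cells (500 per well) were exposed to MIPE 4.0 compounds by pin transfer and incubated 48 hours at 37C, 5% CO2. Viability was read as ATP by CellTiter-Glo luminescence, normalised to DMSO (100%) and media-only (0%) wells.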

A short description of assay [2]: Quantitative High-Throughput drug screen in 47 multiple myeloma cell lines against the NCATS MIPE library collection: KMS27_JCRB cell viability assay (AID 1918970). Also: nearly all actives have a fitted effect of over 30% in size. The procedure, abridged: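 Myeloma cells (500 per well) were exposed to MIPE 4.0 compounds for 48 h at 37 °C, 5% CO2; viability was read as ATP luminescence with CellTiter-Glo, normalized to DMSO-only (100%) and media-only (0%) wells.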

Assay [3] in a line: Quantitative High-Throughput drug screen in 47 multiple myeloma cell lines against the NCATS MIPE library collection: KMS12BM_JCRB cell viability assay (AID 1918971). Also: nearly all actives have a fitted effect of over 35% in size. An outline of the steps: (§2)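 Relative luminescence from CellTiter-Glo served as the viability signal, referenced to DMSO-treated (100%) and cell-free medium (0%) controls. Treatment lasted 48 hours at 37C with 500 cells per well.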

Assay [4] in a line: Quantitative High-Throughput drug screen in 47 multiple myeloma cell lines against the NCATS MIPE library collection: KMS12PE_JCRB cell viability assay (AID 1918972). Also: nearly all actives have a fitted effect of over 30% in size. An outline of the steps: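 CellTiter-Glo ATP luminescence gave viability after 48 h compound treatment at 37C of 500 multiple myeloma cells per well. Normalisation used DMSO-only wells as 100% and media-only wells as 0% viability; primary qHTS of approved and investigational drugs.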

Assay [5] in a line: Quantitative High-Throughput drug screen in 47 multiple myeloma cell lines against the NCATS MIPE library collection: Karpas25_ECACC cell viability assay (AID 1918968; also: nearly all actives have a fitted effect of over 35% in size). An outline of the steps: as §1
The nature of assay [6]: Quantitative High-Throughput drug screen in 47 multiple myeloma cell lines against the NCATS MIPE library collection: KMS20_JCRB cell viability assay (AID 1918973). Also: nearly all actives have a fitted effect of over 45% in size. An outline of the steps: as §1
A short description of assay [7]: Quantitative High-Throughput drug screen in 47 multiple myeloma cell lines against the NCATS MIPE library collection: KMS26_JCRB cell viability assay (AID 1918975). Also: nearly all actives have a fitted effect of over 45% in size. An outline of the steps: as §2
Assay [8] is described as follows: Quantitative High-Throughput drug screen in 47 multiple myeloma cell lines against the NCATS MIPE library collection: KMS21BM_JCRB cell viability assay (AID 1918974). To be noted: ATP luminescence, 48 h; viability: at 45.8 µM (top of the series) unless noted. The procedure, abridged: as §1

Structures are written as SMILES. Inconclusive results are not listed. The source made the active and inactive calls. Calls follow the shape of the dose curve; as a rule, active = well fitted cell-killing curve with a large enough effect; inconclusive = small, poorly fitted or top-dose-only effect, or effect the other way; inactive = no such curve, though single readings can be large or run the other way.
Potency is read from the fitted curve at half-maximal effect.

On to `Cc1ccc([C@@H]2O[C@H](CO)[C@@H](O)[C@H](O)[C@@H]2O)cc1Cc1ccc(-c2ccc(F)cc2)s1`, for which the Potency entry in assay [1] and in assay [3] was “inactive” each time. In addition, the Potency in assay [2] is 23.5 µM (active); in assay [4] it was 20.9 µM (active).
Regarding `COc1cccc(-c2cc(=O)c3ccccc3o2)c1N`, the Potency in assay [5] was 1.66 µM (active); in assay [6], 7.43 µM (active). Moreover, the Potency entry in assay [2] was “inactive”.
`C[N+]1(C)[C@@H]2CC(OC(=O)[C@H](CO)c3ccccc3)C[C@H]1[C@H]1O[C@@H]12` (some centres not stated): the Potency entry in assay [1], in assay [2], in assay [3], in assay [4], in assay [6] and in assay [7] was “inactive” in each case.
Take `CC=CC[C@@H](C)C(=O)[C@H]1C(=O)N[C@@H](C(C)C)C(=O)N(C)CC(=O)N(C)[C@@H](CC(C)C)C(=O)N[C@@H](C(C)C)C(=O)N(C)[C@@H](CC(C)C)C(=O)N[C@@H](C)C(=O)N[C@H](C)C(=O)N(C)[C@@H](CC(C)C)C(=O)N(C)[C@@H](CC(C)C)C(=O)N(C)[C@@H](C(C)C)C(=O)N1C`: the results for the Potency in assay [2], in assay [3] and in assay [6] were 4.69 µM (active), 23.5 µM (active) and 1.32 µM (active), respectively. Also, in assay [4], the Potency result was “inactive”.
On to `COCCOC(=O)C1=C(C)NC2=C(C(=O)CC(c3ccccc3OC)C2)C1c1cccc(O)c1` (configuration not stated), for which the Potency in assay [5] is 13.2 µM (active); in assay [3], 10.5 µM (active); in assay [6], 4.18 µM (active); in assay [7], 8.33 µM (active).
Consider `CO[C@H]1C=CO[C@@]2(C)Oc3c(C)c(O)c4c(O)c(c5c(c4c3C2=O)NC2(CCN(CC(C)C)CC2)N=5)=NC(=O)C(C)=CC=C[C@H](C)[C@H](O)[C@@H](C)[C@@H](O)[C@@H](C)[C@H](OC(C)=O)[C@H]1C`, for which the Potency entry in assay [1] and in assay [7] was “inactive” in each case. For the same compound, the Potency was 16.6 µM (active) in assay [5] and 11.8 µM (active) in assay [4].
Regarding `N[C@H](CSC(c1ccccc1)(c1ccccc1)c1ccccc1)C(=O)O`, the Potency was 11.8 µM (active) in assay [5] and 18.7 µM (active) in assay [2].
As for `CC(C)(C(=O)NCC(F)(F)C(F)(F)F)C(=O)N[C@@H]1C(=O)Nc2ccccc2-c2ccccc21`, the values for the Potency in assay [1], in assay [2] and in assay [4] were 16.6 µM (active), 1.32 µM (active) and 16.6 µM (active), respectively. Moreover, the Potency result in assay [3] is “inactive”.
For `COc1ccc2cc(-c3nc(-c4ccc(S(C)=O)cc4)[nH]c3-c3ccncc3)ccc2c1` (configuration not stated), the Potency in assay [5] is 26.4 µM (active); in assay [6], 7.43 µM (active).
For `C[C@H]1[C@H](NC(=O)C(=NOC(C)(C)C(=O)O)c2csc(N)n2)C(=O)N1S(=O)(=O)O`, the Potency entry in assay [1], in assay [2], in assay [4] and in assay [7] was “inactive” in each case. Also, the Potency in assay [3] was 1.48 µM (active); in assay [6] it was 16.6 µM (active).
For the compound `O=C(CCN1CCN(C(=O)OCc2cc(Cl)cc(Cl)c2)CC1)c1ccc2[nH]c(=O)oc2c1`, the Potency entry in assay [1], in assay [3] and in assay [4] was “inactive” throughout.
Take `N#C[C@H]1C[C@H]2C[C@@H]2N1C(=O)[C@@H](N)C12CC3CC(CC(O)(C3)C1)C2`: the Potency entry in assay [2] and in assay [4] was “inactive” each time.
In the case of `C[N+](C)(C)CC(=O)O`, the Potency entry in assay [1] and in assay [4] was “inactive” each time.
For `COCCCCC(=NOCCN)c1ccc(C(F)(F)F)cc1`, in assay [3], the Potency was 20.9 µM (active). The Potency result in assay [4] is “inactive”.
`CO[C@H]1C[C@@H]2CC[C@@H](C)[C@@](O)(O2)C(=O)C(=O)N2CCCC[C@@H]2C(=O)O[C@H]([C@H](C)C[C@@H]2CC[C@H](OC(=O)C(C)(CO)CO)[C@H](OC)C2)CC(=O)[C@H](C)C=C(C)[C@@H](O)[C@@H](OC)C(=O)[C@H](C)C[C@H](C)C=CC=CC=C1C`: the Potency in assay [5] was 13.2 µM (active); in assay [6], 11.8 µM (active).
For the compound `COc1cc(Nc2ncc(F)c(Nc3ccc4c(n3)NC(=O)C(C)(C)O4)n2)cc(OC)c1OC`, the Potency in assay [5] was 1.66 µM (active); in assay [2], 11.8 µM (active); in assay [6], 1.05 µM (active); in assay [7], 9.35 µM (active).
`O=C(CCc1ccc(O)cc1)c1c(O)cc(O)cc1O[C@@H]1O[C@H](CO)[C@H](O)[C@H](O)[C@H]1O`: the Potency entry in assay [1], in assay [2], in assay [3], in assay [4], in assay [6] and in assay [7] was “inactive” throughout.
Turning to `CN(C)CCC=C1c2ccccc2COc2ccc(CC(=O)O)cc21`, the Potency result in assay [2], in assay [3], in assay [4] and in assay [6] was “inactive” in each case.
Regarding `O=C1NC(=O)C(=Cc2cccc(C(F)(F)F)c2)S1`, the Potency in assay [3] was 20.9 µM (active).
As for `C=C1C(=O)OC(CCCCCCCC)C1C(=O)O` (configuration not stated), in assay [5], the Potency is 26.4 µM (active). Besides, the Potency result in assay [2] was “inactive”.
Consider `CC(C)(C)OC(=O)N[C@H]1CCCCCC=C[C@@H]2C[C@@]2(C(=O)NS(=O)(=O)C2CC2)NC(=O)[C@@H]2C[C@@H](OC(=O)N3Cc4cccc(F)c4C3)CN2C1=O`, for which the Potency result in assay [1], in assay [2], in assay [3], in assay [6] and in assay [7] was “inactive” each time. Moreover, the Potency in assay [4] was 13.2 µM (active).
For `COc1ccc2c(Oc3ccc(NC(=O)c4c(C)n(CC(C)(C)O)n(-c5ccccc5)c4=O)nc3)ccnc2c1`, the Potency result in assay [1] and in assay [2] was “inactive” each time.
In the case of `Clc1ccc(COC(Cn2ccnc2)c2ccc(Cl)cc2Cl)cc1` (configuration not stated), the Potency in assay [4] was 23.5 µM (active).
As to `C[C@]12CC[C@@H]3c4ccc(O)cc4CC[C@H]3[C@H]1C[C@@H](O)[C@H]2O`, the Potency result in assay [1], in assay [5] and in assay [6] was “inactive” throughout. Moreover, the Potency in assay [7] is 0.0418 µM (active).
`COc1cc(N2CCC(N3CCN(C)CC3)CC2)ccc1Nc1ncnc(Nc2ccccc2S(=O)(=O)C(C)C)n1`: the Potency in assay [3] is 23.5 µM (active). Besides, the Potency result in assay [4] was “inactive”.
Take `C[C@]12CCC3c4ccc(O)cc4CCC3C1CCC2=O` (some centres not stated): the Potency result in assay [1], in assay [2] and in assay [4] was “inactive” in each case. Besides, the Potency in assay [3] was 20.9 µM (active); in assay [7] it was 3.32 µM (active).
Take `CC1(C)CCC2=C(O1)c1ccccc1C(=O)C2=O`: the Potency in assay [5] is 5.9 µM (active); in assay [2], 3.32 µM (active); in assay [3], 20.9 µM (active); in assay [4] it was 5.9 µM (active); in assay [6] it was 18.7 µM (active); in assay [7], 18.7 µM (active).
For `O=C1NC(=O)C(=Cc2ccc3c(c2)OC(F)(F)O3)S1`, the Potency is 20.9 µM (active) in assay [1], 18.7 µM (active) in assay [5], 13.2 µM (active) in assay [6] and 18.7 µM (active) in assay [7].
With `O=C(NOCC(O)CO)c1cc(Br)c(F)c(F)c1Nc1ccc(I)cc1F` (configuration not stated), in assay [1], the Potency is 0.118 µM (active). Further, the Potency result in assay [2] and in assay [7] was “inactive” each time.
For `O=C(O)c1ccc(-c2c[nH]c3ncc(-c4ccccc4)cc23)cc1C1CCCC1`, the Potency entry in assay [4] and in assay [7] was “inactive” throughout.
As for `N#Cc1ccc(NC(=O)Nc2ccccc2Br)c2n[nH]nc12`, the figures for the Potency in assay [5], in assay [2] and in assay [4] were 16.6 µM (active), 13.2 µM (active) and 9.35 µM (active), respectively. Further, the Potency entry in assay [3] and in assay [6] was “inactive” throughout.
Take `O=C(O)c1cc(O)c2c(c1)C(=O)c1cccc(O)c1C2=O`: the Potency entry in assay [1] and in assay [4] was “inactive” each time.
Take `C[C@H](NC(=O)c1sccc1OCc1ccc(Cl)cc1)c1ccccc1`: the results for the Potency in assay [5] and in assay [3] were 16.6 µM (active) and 18.7 µM (active), respectively. Also, the Potency result in assay [2] and in assay [4] was “inactive” throughout.
In the case of `COc1ccc(Cc2ccc(NC(N)=O)cc2)cc1-c1cccc(Cl)c1`, the Potency entry in assay [1] and in assay [7] was “inactive” each time.
`Clc1ccc(CCC(Cn2ccnc2)Sc2c(Cl)cccc2Cl)cc1` (configuration not stated): the Potency in assay [5] is 16.6 µM (active); in assay [2], 18.7 µM (active); in assay [4], 14.8 µM (active); in assay [8], 23.5 µM (active).
Take `COc1cc(N2CCC(N3CCN(C)CC3)CC2)ccc1Nc1ncc(Cl)c(Nc2ccccc2S(=O)(=O)C(C)C)n1`: the Potency entry in assay [5] was “inactive”.
Consider `O=c1[nH]cnc2c1ncn2[C@H]1CC[C@@H](CO)O1`, for which the Potency entry in assay [1], in assay [4] and in assay [7] was “inactive” in each case.
`OC[C@H]1O[C@@H](Oc2cc(O)cc(C=Cc3ccc(O)cc3)c2)[C@H](O)[C@@H](O)[C@H]1O`: the Potency result in assay [2], in assay [3], in assay [4] and in assay [7] was “inactive” in each case.

These data come from PubChem BioAssay (NCATS).
